Test results reported in PubChem BioAssay AID777 (Sanford-Burnham Center for Chemical Genomics, 2007).
Among all 96,000 compounds or so, about 19,000 (20%) were called active.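 The calls were made as follows: active = blocking of liver enzyme CYP2C9 beyond about 50% at 5 µM (limit read from the data); inactive = the rest.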 The list is a sample of the results.

Molecular target: Cytochrome P450 2C9 (Homo sapiens) (UniProt P11712)
Assay: blockers of cytochrome P450 2C9 activity – biochemical, luminescence, ADME assay, primary screen (AID 777)
Conditions: CYP2C9 Supersomes, luciferin-H conversion, at 5 µM, stronger effect = higher value

Cytochrome P450 2C9 (Homo sapiens), sequence (P11712 whole entry, looked up): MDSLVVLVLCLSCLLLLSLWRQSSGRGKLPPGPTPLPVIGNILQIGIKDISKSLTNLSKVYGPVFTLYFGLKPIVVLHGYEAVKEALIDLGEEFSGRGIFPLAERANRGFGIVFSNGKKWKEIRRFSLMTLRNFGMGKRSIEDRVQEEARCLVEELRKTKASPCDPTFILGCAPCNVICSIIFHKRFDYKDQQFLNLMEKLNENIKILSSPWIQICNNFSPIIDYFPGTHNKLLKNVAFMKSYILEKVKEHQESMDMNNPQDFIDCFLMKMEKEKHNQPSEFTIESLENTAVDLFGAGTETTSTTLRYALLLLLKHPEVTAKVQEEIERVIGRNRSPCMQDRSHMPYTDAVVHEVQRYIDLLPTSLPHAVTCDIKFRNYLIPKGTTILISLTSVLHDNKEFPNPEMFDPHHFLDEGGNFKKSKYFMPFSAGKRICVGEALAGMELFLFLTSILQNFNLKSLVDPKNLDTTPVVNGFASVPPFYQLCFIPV

SMILES | inhibition
COC(=O)c1ccc(C(=O)OC)c(NC(=S)N2CCCCC2)c1 | 14% (inactive)
CCOC(=O)c1cc(NC(=O)c2cccnc2)cc(C(=O)OCC)c1 | 37.8% (inactive)
COc1cc(C2C(C(=O)Nc3ccccc3OC)=C(C)Nc3ncnn32)ccc1O (centres undefined) | 12.1% (inactive)
CC1(C)Cc2ccccc2-c2nc(CN3CCOCC3)[nH]c(=O)c21 | 15.5% (inactive)
N#C/C=C\Oc1ccc(Cl)cc1N | -10.4% (inactive)
N#CCCN1CCN(S(=O)(=O)c2ccc(S(=O)(=O)NC3CC3)cc2)CC1 | 9.6% (inactive)
O=C(Nc1ccc2sc3ccccc3c(=O)c2c1)c1ccccc1Cl | -9% (inactive)
CCOC(=O)C1CCCN(C(=O)CN(c2ccc(OC)cc2)S(=O)(=O)c2c(C)noc2C)C1 (centres undefined) | 11% (inactive)
c1ccc(-n2ncc(-c3nn[nH]n3)n2)cc1 | 46.2% (inactive)
Cc1ccc2[nH]c(=O)c(COC(=O)c3ccccn3)cc2c1 | 8.6% (inactive)
CCc1c(C)nc2ncnn2c1N1CCC(C(=O)NCc2ccc3c(c2)OCO3)CC1 | 12.9% (inactive)
O=C(O)c1ccc(-n2cccc2)cc1O | 4.7% (inactive)
COc1ccc2c3c(c(=O)oc2c1OCC(=O)C(C)(C)C)CCCC3 | 25.4% (inactive)
Cc1cc(C)cc(OCC(=O)Nc2nc3ccc([N+](=O)[O-])cc3s2)c1 | 48.4% (inactive)
O=P(O)(CN1CCCCC1)CN1CCCCC1 | -9.6% (inactive)
CCCCOC(=O)c1ccc(N2C(=O)CC(N3CCN(C/C=C/c4ccccc4)CC3)C2=O)cc1 (centres undefined) | 60.1% (active)
Cc1cc(=O)oc(C)c1C(=O)N1CCCCC1 | 4.9% (inactive)
N#Cc1c(N)n(CCOC(=O)c2ccc(Cl)cc2)c2nc3ccccc3nc12 | 14.9% (inactive)
CCOc1ccccc1N(CC(=O)NC1CCCCC1)C(=O)CCCC(=O)Nc1ccccn1 | 79.8% (active)
COc1ccccc1-n1cnc2cc(NS(=O)(=O)c3ccccc3)ccc21 | 82.5% (active)
CCOC(=O)c1c(N)sc(C(C)=O)c1C | 25.8% (inactive)
O=c1c2c(nc3n1CCCCC3)sc1c(O)cccc12 | 70.6% (active)
COc1ccc(-c2nc(-c3ccccc3)no2)c(OC)c1 | -7% (inactive)
Cc1ccccc1NC(=O)c1ccccc1 | 0.6% (inactive)
COc1ccc(OC)c2[nH]c(=O)c(CCNC(=O)C(C)(C)C)cc12 | -7% (inactive)

SMILES | inhibition
CCOc1ccccc1NC(=O)C12CC3CC(C1)CC(c1ccc(C)cc1)(C3)C2 | -16% (inactive)
CCOC(=O)c1[nH]c2c(c1C)C(=O)CC(c1ccc(N(C)C)cc1)C2 (centres undefined) | 36.2% (inactive)
COc1ccccc1NC(=O)COc1ccc(C(=O)OCC(=O)N(C(C)C)C(C)C)cc1OC | 37.6% (inactive)
O=C(CN1CCOCC1)Nc1cc(Cl)ccc1Cl | -138% (inactive)
CC(=O)OCc1cc2cc(C)ccc2[nH]c1=O | -8% (inactive)
COc1cccc(OC)c1C(=O)Nc1ccc(N2CCCCC2)cc1 | 10.6% (inactive)
COCc1nc2ccccc2n1Cc1ccccc1Br | 14.7% (inactive)
Cn1c(=O)c2c(nc(NCCc3ccccc3)n2Cc2ccccc2)n(C)c1=O | 5.6% (inactive)
COc1ccc(C2SCCN2S(=O)(=O)c2ccccc2)cc1OC (centres undefined) | -107% (inactive)
COc1cc(/C=C2/C(=O)ON=C2C)ccc1OCc1ccccc1F | -5.4% (inactive)
Cc1cccc(NC(=O)COc2ccc(Br)cc2C)n1 | -11% (inactive)
COc1ccc(N(CC(=O)N/N=C/c2cccc3c2OCCO3)S(=O)(=O)c2ccc(NC(C)=O)cc2)cc1 | 76.1% (active)
COCCOC(=O)C1=C(C)NC(=O)NC1c1ccc(Cl)cc1 (centres undefined) | -3% (inactive)
CSc1ccc(CCNC(=O)C2CCN(c3nnc(-n4cccc4)s3)CC2)cc1 | 37% (inactive)
Cc1csc2ncc(C(=O)N(Cc3ccccc3)c3ccccn3)c(=O)n12 | 6.4% (inactive)
O=S(=O)(c1ccccc1)N(CC(O)CN1CCCCC1)c1ccccc1 (centres undefined) | 56% (active)
O=S(=O)(c1cccc(-c2nnc(SC(F)F)n2-c2ccccc2)c1)N1CCCCC1 | 21.2% (inactive)
O=C(CCN1c2ccccc2Sc2ccccc21)Nc1ccccc1 | 95.4% (active)
COc1ccc2c(c1OC)C(=O)N(c1ncn[nH]1)C2 | -23.9% (inactive)
CCSC(C)CC1C/C(=N/O)c2c(C)noc2C1 (centres undefined) | 61.3% (active)
CCOC(=O)C1(C(F)(F)F)N=C(N(C)C)OC(N(C)C)=N1 | 5.6% (inactive)
O=C(CSc1ncn[nH]1)Nc1ccnc2ccccc12 | 35.2% (inactive)
CCOC(=O)c1cc2c(ccn2C)n1CC(=O)N1CCC(C)CC1 | 29.1% (inactive)
CCCCCCOC(=O)NCC(O)c1ccccc1 (centres undefined) | 23.8% (inactive)
N#CC(C(=O)c1ccc(S(=O)(=O)N2CCCCCC2)cc1)c1nc2ccccc2[nH]1 (centres undefined) | 67.8% (active)

SMILES | inhibition
CCSc1nc(C)nc2c1oc1ccccc12 | 18.9% (inactive)
O=S(=O)(NCC1OCCc2ccccc21)c1ccccc1 (centres undefined) | 3% (inactive)
CC(C)(C)c1ccc(OC2=CS(=O)(=O)c3ccccc32)cc1 | 79% (active)
Cc1ccccc1-c1nnn(CC(=O)c2ccc(S(=O)(=O)N3CCCC3)cc2)n1 | 9% (inactive)
Cc1ccccc1-c1nnc(SCC(=O)NCc2ccc3c(c2)OCO3)n1C | 88.6% (active)
COCCCn1c2nc3ccccc3nc2c2c(=O)n(Cc3ccc(Cl)cc3)c(C)nc21 | 20.5% (inactive)
Cc1ccc2nc(NC3=NCN(CCc4ccccc4)CN3)nc(C)c2c1 | -5.5% (inactive)
FC(F)Oc1ccccc1C1CC(c2ccc(Br)s2)Nc2ncnn21 (centres undefined) | 91.4% (active)
CCOC(=O)c1c(CN2CCOCC2)n(-c2ccccc2)c2ccc(O)cc12 | 38.1% (inactive)
CCN1CCCC1CNC(=O)Cn1cnc2ccc(S(=O)(=O)N3CCC(C)CC3)cc2c1=O (centres undefined) | 7.3% (inactive)
Cc1ccc(N2CCN(S(=O)(=O)N(C)C)CC2)cc1Cl | 11% (inactive)
CC(=O)N1Cc2ccccc2CC1C(=O)O (centres undefined) | -18.6% (inactive)
CCOC(=O)c1sc(NC(=O)C(CC)Sc2nccn2C)nc1C (centres undefined) | 45.4% (inactive)
O=C(Cn1nc(Cc2cccnc2)c2ccccc2c1=O)NCC1CCCO1 (centres undefined) | 21.3% (inactive)
CN(C)c1nc(N)nc(CSc2ccccn2)n1 | -8.3% (inactive)
CC(=O)c1cccc(NC(=O)c2ccncc2)c1 | 68.3% (active)
O=C(COc1ccc(Br)cc1F)NC1CCN(Cc2ccccc2)CC1 | 28.8% (inactive)
CCOC(=O)N1CCN(Cc2nc(N)nc(Nc3ccc(C)cc3)n2)CC1 | 15.5% (inactive)
CCCCc1nc(NCCN)c(C#N)c2c1CSC(C)(C)C2 | 53.6% (active)
CCc1c(C)nc2cc(-c3cccs3)[nH]n2c1=O | 30.3% (inactive)
Cc1cc(=O)oc(C)c1C(=O)Nc1cnc2ccccc2c1 | 10.5% (inactive)
CN(CCO)Cc1csc2ccc(Br)cc12 | -22.8% (inactive)
COC(=O)c1sccc1NC(=O)CCC1CCCC1 | -11.7% (inactive)
O=C(c1cccc(S(=O)(=O)N2CCOCC2)c1)N1CCOCC1 | -6.1% (inactive)
CCCCn1c(CCCNC(=O)CC)nc2ccccc21 | -16.5% (inactive)

SMILES | inhibition
N#Cc1nc(COc2ccc(-c3ccccc3)cc2)oc1NCc1cccnc1 | 70.7% (active)
O=C(CN1CCOCC1)N1CCCc2c1c(=O)oc1ccc(OCc3ccccc3)cc21 | 72.5% (active)
COC(=O)c1c(-c2cccs2)csc1NC(=O)CSc1ncnc2sc(C)c(C)c12 | 76.2% (active)
Cc1c(C=O)c2ccccn2c1C(=O)c1ccncc1 | 40.3% (inactive)
CCC(C)NC(=O)c1c(N)n(/N=C/c2cccs2)c2nc3ccccc3nc12 (centres undefined) | 17.2% (inactive)
O=S(=O)(N1CCOCC1)N1CCN(c2ccccc2F)CC1 | 17.2% (inactive)
CCOC(=O)C1=C(C)NC2=C(C(=O)CC(C)(C)C2)C1c1ccsc1 (centres undefined) | 39.8% (inactive)
COc1cccc(N(CC(=O)NC2CCCC2)C(=O)Cn2nnc(-c3ccc(C)cc3)n2)c1 | 59.1% (active)
O=C(O)c1ccc(COc2c(F)c(F)cc(F)c2F)o1 | -9.4% (inactive)
COc1ccc(N2C(=O)C3CCCN3C2c2cccc(OC)c2)cc1 (centres undefined) | 16.3% (inactive)
CN(CC(=O)NC1CCCCC1)S(=O)(=O)c1ccc(Br)s1 | -17.7% (inactive)
COC(=O)C(C)Oc1ccc2c(-c3cccc([N+](=O)[O-])c3)cc(=O)oc2c1 (centres undefined) | 28.8% (inactive)
CCOc1ccc(Cn2nnc(C(=O)NCc3ccccc3)c2N)cc1 | -2.2% (inactive)
O=C(CCN1C(=O)C2C3C=CC(C3)C2C1=O)Nc1ccccc1F (centres undefined) | -2.2% (inactive)
Clc1ccc(COn2c(-c3ccc(Cl)cc3Cl)nc3ncccc32)cc1 | 97.1% (active)
COc1cc2ccccc2cc1C(=O)Nc1ccc(S(=O)(=O)Nc2cc(C)on2)cc1 | 3.1% (inactive)
O=C(CN1C(=O)NC2(CCCC2)C1=O)Nc1ccc(F)c(F)c1F | -34.9% (inactive)
CCOc1ccc(-c2nc(C)sc2CC(=O)O)cc1 | -0.3% (inactive)
CCOc1nc(OCC)nc(-n2cc(-c3ccccc3)nn2)n1 | 15.3% (inactive)
CC(=O)Nc1ccc(N2CCOCC2)c(C(=O)Nc2cccc(C)c2)c1 | 49.6% (inactive)
c1cncc(-c2nnc3n2C2(CCCCC2)Cc2ccccc2-3)c1 | 11.2% (inactive)
COc1cccc(N=c2oc3c(C)ncc(CO)c3cc2C(N)=O)c1 | 11.4% (inactive)
CCOC(=O)N1CCN(S(=O)(=O)c2ccc(C(=O)Nc3ccc(F)cc3F)cc2)CC1 | 18.7% (inactive)
Cc1nc2ccc(S(=O)(=O)NC(C(=O)N3CCCCCC3)C(C)C)cc2s1 (centres undefined) | 26.6% (inactive)
